SMILES strings stand for the structures. Among all 2,100 compounds or so, about 670 (32%) were called active. Roughly 50% stayed inconclusive and do not appear here. The list shows a part of the results. Values without a mark were called inactive. Calls follow the shape of the dose curve; as a rule, active = well fitted inhibition curve with a large enough effect; inconclusive = small, poorly fitted or top-dose-only effect; inactive = no such curve, though single readings can be large or run the other way.
% is scaled to controls: 0 for no effect and ±100 for the full control effect; potency is read from the fitted curve at half-maximal effect.

The nature of this assay: CMV-Luciferase Counterscreen for Inhibitors of ATXN expression. Also: nearly all actives have a fitted effect of over 55% in size. The note with it: HEK-293 CMV-luciferase reporter, luminescence, 24 h; series mostly up to 57.5 µM; activity change, negative = inhibition: at the top concentration. (In general: The purpose of a counterscreen is to sort out artefacts and off-target activity.)
With `O=C(O)CCn1cc(/C=C/C(=O)c2ccc(Cl)cc2)c(-c2ccc(Br)cc2)n1`, the Potency is 10 µM (active).

As for `CC1(C(=O)NCc2ccco2)CCN1C(=O)C1(c2ccccc2)CC1` (stereo not given), the activity change, negative = inhibition is -4.65% [at 11.4 µM].

`COc1ccc(-c2noc(CCCC(=O)NC3CCCC3)n2)cc1`: the Potency was 7.94 µM (active).

Regarding `CCCC(=O)NC(c1ccc(Cl)cc1Cl)c1ccc2cccnc2c1O` (stereo not given), the Potency was 2.51 µM (active).

In the case of `Cc1c(Cl)c([N+](=O)[O-])nn1Cc1ccc(C(=O)N/N=C\c2cc(Cl)ccc2O)o1`, the Potency is 0.631 µM (active).

`Cc1c(N=C2N=C(NC(=O)Nc3ccc(Cl)cc3)c3ccccc32)c(=O)n(-c2ccccc2)n1C`: the “activity change, negative = inhibition” value was -6.01%.

Consider `O=C(Nc1nc(-c2ccccn2)cs1)c1ccccc1-n1cnnn1`, for which the Potency was 3.55 µM (active).

For `Nc1ccn([C@@H]2O[C@H](CO)[C@@H](O)C2O)c(=O)n1` (stereo not given in full), the Potency is 2.51 µM (active).

With `c1ccc(COc2ncnc3c2ncn3CCCN2CCN(Cc3cccc4ccccc34)CC2)cc1`, the Potency was 14.1 µM (active).

As to `Nc1ccc2cc3[nH]c4cc(N)ccc4c3nc2c1`, the activity change, negative = inhibition is -29.2% [at 11.4 µM].

Consider `CN(C)CCNc1ncnc2c1ncn2[C@H]1CN(Cc2ccc(-c3ccccc3)cc2)C[C@@H](CO)O1`, for which the “activity change, negative = inhibition” value was -29.3%.

Take `O=C(CCN1C(=O)C2CC=CCC2C1=O)Nc1nc(-c2ccc(F)c(F)c2)cs1` (stereo not given): the “activity change, negative = inhibition” value is -0.282%.

`COc1cccc(-c2cc3nc(-c4ccccc4)cc(N4CCN(C(=O)c5ccoc5)CC4)n3n2)c1`: the Potency was 3.16 µM (active).

`OC(c1ccccc1)(c1nc(-c2ccc3ccccc3c2)cs1)C(F)(F)F` (stereo not given): the activity change, negative = inhibition is 26.4% [at 11.4 µM].

Turning to `Cc1c(CC(=O)NCCCC(=O)O)c(=O)oc2cc3c(cc12)CCC(C)(C)O3`, the Potency is 11.2 µM (active).

For `O=C(NC1C=CS(=O)(=O)C1)c1sc2ccccc2c1Cl` (stereo not given), the activity change, negative = inhibition is -11.1% [at 11.4 µM].

Consider `CCCCC(=O)N(CCOC)c1nnc(-c2ccccc2C)s1`, for which the “activity change, negative = inhibition” value was -14.2%.

For `CCOC(=O)N(C)c1c(CC)nc2c(OCc3ccccc3C)cccn12`, the Potency was 20 µM (active).

As for `CCOC(=O)c1c(NC(=O)COC(=O)c2ccccc2NC)sc(C(=O)N(C)C)c1C`, the activity change, negative = inhibition is -21.4% [at 11.4 µM].

With `CC(=O)Oc1ccc(N(C(C)=O)S(=O)(=O)c2ccc(C)cc2C)c2ccccc12`, the Potency was 17.8 µM (active).

For `CC1CCCCN1C(=O)C1CCN(c2nc(-c3ccccc3)nc3c2CCC3)CC1` (stereo not given), the Potency was 22.4 µM (active).

For the compound `Cc1ccnc(N2C(=O)c3cccc4c([N+](=O)[O-])ccc(c34)C2=O)c1`, the Potency was 12.6 µM (active).

For the compound `COc1cc2c3nnc(-c4ccc(F)cc4)c-3cn(Cc3ccc(C)cc3)c2cc1OC`, the “activity change, negative = inhibition” value was 16.9%.

As to `COc1ccc(NC(C)C(=O)N/N=C/c2c(O)ccc3ccccc23)cc1` (stereo not given), the Potency is 6.31 µM (active).

`Cc1ccc(NC(=O)CCC(=O)c2cc(C)sc2C)nc1`: the “activity change, negative = inhibition” value was 301%.

As for `CCCCC(=O)OCC(=O)C1(O)Cc2c(O)c3c(c(O)c2C(OC2CC(NC(=O)C(F)(F)F)C(O)C(C)O2)C1)C(=O)c1c(OC)cccc1C3=O` (stereo not given), the Potency was 3.16 µM (active).

For `COc1ccc(N2C3=C(CC4=C2CC(C)(C)CC4=O)C(=O)CC(C)(C)C3)cc1`, the activity change, negative = inhibition was -2.52% [at 11.4 µM].

With `COc1ccccc1N1CCN(c2ccnc3cc(Cl)ccc23)CC1`, the Potency is 10 µM (active).

For the compound `Oc1c(CN2CCCCC2)ccc2cccnc12`, the Potency is 12.6 µM (active).

Turning to `CCOC(=O)[C@H]1[C@H]2COc3ccc(OC)cc3[C@@H]2N2C(=O)c3cc(OC)c(OC)cc3NC(=O)[C@@]12C`, the activity change, negative = inhibition is 6.45% [at 11.4 µM].

On to `CC(=O)c1ccc(N2CCc3ccccc3C2)c([N+](=O)[O-])c1`, for which the “activity change, negative = inhibition” value was -14%.

For the compound `O=C(c1ccc(F)cc1F)C1CCN(c2ccc([N+](=O)[O-])cn2)CC1`, the Potency is 4.47 µM (active).

Take `COc1cccc(NC(=O)CSc2nc3ncc(Br)cc3[nH]2)c1`: the activity change, negative = inhibition is 193% [at 11.4 µM].

For the compound `NC(N)=N/N=C/c1ccc2cccc(OCc3ccccc3)c2n1`, the Potency was 22.4 µM (active).

Take `CCOc1ccc(-c2c[n+]3c(n2-c2ccccc2)CCCCC3)cc1`: the Potency was 6.31 µM (active).

As for `CCOC(=O)C1CCN(c2ncnc3c2cnn3-c2ccc(Cl)cc2)CC1`, the Potency was 2.24 µM (active).

In the case of `CC(=O)NC(c1ccc2ccccc2c1)c1ccc2cccnc2c1O` (stereo not given), the Potency was 0.355 µM (active).

Take `CC(=O)NC(c1ccc(C(C)C)cc1)c1ccc2cccnc2c1O` (stereo not given): the Potency was 1.26 µM (active).

With `O=C(CSc1ccc2ccccc2c1)Nc1nc2ccccc2[nH]1`, the activity change, negative = inhibition is 78.8% [at 11.4 µM].

Regarding `Cc1ccc(CN2CCC(c3cc(-c4ccc(Cl)cc4)n[nH]3)CC2)cc1`, the Potency is 22.4 µM (active).

With `O=C(N/N=C/c1ccc([N+](=O)[O-])s1)c1ccccc1`, the Potency was 7.94 µM (active).

On to `O=c1c2ccc(Cl)cc2nc(-c2ccc([N+](=O)[O-])cc2)n1O`, for which the Potency was 7.94 µM (active).

`COc1cccc(CC2(CO)CCCN(Cc3[nH]c4ccc(C)cc4c3C)C2)c1` (stereo not given): the “activity change, negative = inhibition” value was -14.8%.

As for `CC(=O)Nc1ccc(N(CC(O)Cn2c3ccccc3c3ccccc32)S(=O)(=O)c2ccc(C)cc2)cc1` (stereo not given), the Potency is 20 µM (active).

Consider `C(=NN1CCCCCC1)c1ccc2ccccc2n1`, for which the Potency is 15.8 µM (active).

Turning to `Cc1cc(NCc2ccccn2)n2nc(C)c(-c3ccc(Cl)cc3)c2n1`, the Potency is 20 µM (active).

Take `CCC1(O)C(=O)OCc2c1cc1n(c2=O)Cc2cc3cc(O)ccc3nc2-1` (stereo not given): the Potency is 0.891 µM (active).

As for `O=[N+]([O-])c1ccc(O)c(/C=N/Nc2ncnc3c2cnn3-c2ccccc2)c1`, the Potency is 1.58 µM (active).

`Cc1cc(N/N=C\c2ccc(Br)cc2)nc(-n2nc(C)cc2C)n1`: the “activity change, negative = inhibition” value is 1.75%.

For `COc1cc(C(=O)O/N=C(\N)Cc2ccc([N+](=O)[O-])cc2)cc(OC)c1OC`, the activity change, negative = inhibition was -6.35% [at 11.4 µM].

On to `CCOc1cc([C@@H]2C[C@H]3CN(c4ccccc4)C(=O)[C@]34CCCN24)ccc1OC`, for which the “activity change, negative = inhibition” value is 4.3%.

In the case of `c1cc2c(cc1-c1cnc3n1CCC3)OCCO2`, the “activity change, negative = inhibition” value was 59.6%.

As for `CN(C)CCCN(C(=O)c1ccc(S(=O)(=O)N2CCCCCC2)cc1)c1nc2ccc(Br)cc2s1`, the activity change, negative = inhibition was -16.1% [at 11.4 µM].

Consider `Cc1ccc(C(C[N+](=O)[O-])Sc2ccc(N)cc2)cc1` (stereo not given), for which the activity change, negative = inhibition is 52% [at 11.4 µM].

On to `O=C(Nc1cccc(C(F)(F)F)c1)N1CCC(c2nc(-c3ccc(F)cc3)no2)CC1`, for which the Potency is 11.2 µM (active).

Regarding `CC[C@@H]1C(c2cccc(Cl)c2)=NN(c2ccc(Br)cc2)[C@H]1C(=O)N1CCOC1=O`, the “activity change, negative = inhibition” value is 3.07%.

`C=CCn1cnc2c(c1=O)c1nc3ccccc3nc1n2/N=C/c1cc(OC)c(OC)c(OC)c1`: the “activity change, negative = inhibition” value is -11.7%.

Turning to `CCn1c2ccccc2c2cc(/C=N/NC(=O)c3ccc(O)cc3)ccc21`, the “activity change, negative = inhibition” value is -11.8%.

Turning to `CCCN(CCC)S(=O)(=O)c1ccc(C(=O)Nc2nnc(-c3cc(OC)cc(OC)c3)o2)cc1`, the Potency was 0.794 µM (active).

On to `COc1cc(C#Cc2c(-c3cncn3C)n(C)c3ccc(-c4ccc(CN5CCOCC5)cc4)cc23)cc(OC)c1`, for which the activity change, negative = inhibition is -6.42% [at 11.4 µM].

With `C=C(C)Cn1c(SCC(=O)N/N=C/c2c(O)ccc3ccccc23)nc2ccccc2c1=O`, the Potency is 22.4 µM (active).

For the compound `CC(Oc1ccc(F)cc1)C(=O)Nc1nc(-c2ccccn2)cs1` (stereo not given), the Potency is 2.51 µM (active).

`CCN1CC2=C(OC(N)=C(C#N)C2c2cccs2)/C(=C\c2cccs2)C1` (stereo not given): the activity change, negative = inhibition was -3.4% [at 11.4 µM].

Regarding `NC(c1ccccc1)c1csc(NC(=O)Nc2ccccc2Oc2ccccc2)n1` (stereo not given), the activity change, negative = inhibition is -22.9% [at 11.4 µM].

For `Oc1c(C(Nc2cccc(C(F)(F)F)c2)c2ccncc2)ccc2cccnc12` (stereo not given), the Potency is 3.98 µM (active).

In the case of `c1cnc2c(c1)ccc1cccnc12`, the Potency is 3.55 µM (active).

Take `CCOC(=O)Oc1c(OC)cc(C(=O)O[C@@H]2C[C@@H]3CN4CCc5c([nH]c6cc(OC)ccc56)[C@H]4C[C@@H]3[C@H](C(=O)OC)[C@H]2OC)cc1OC`: the Potency was 28.2 µM (active).

`O=C(NN=Cc1ccc(O)cc1O)c1ccccc1NS(=O)(=O)c1cccs1`: the Potency was 3.16 µM (active).

In the case of `Cc1cccc(OCCCC(=O)Nc2nccs2)c1`, the activity change, negative = inhibition was 249% [at 11.4 µM].

Regarding `COc1cc(C(=O)OC(C)C(=O)N2CCc3ccccc3C2)ccc1OCC(=O)N1CCOCC1` (stereo not given), the activity change, negative = inhibition is -9.5% [at 11.4 µM].

Consider `CC1(C)C(C=C(Cl)Cl)C1C(=O)Nc1ccc([N+](=O)[O-])cc1` (stereo not given), for which the Potency was 20 µM (active).

For the compound `O=C1CCCC(O)=C1C=NCc1ccccc1`, the activity change, negative = inhibition is 6.36% [at 11.4 µM].

`CN(Cc1cnc2nc(N)nc(N)c2n1)c1ccc(C(=O)N[C@@H](CCC(=O)O)C(=O)O)cc1`: the Potency was 0.0063 µM (active).

As for `O=C(N/N=C/c1cc(Br)cc(Br)c1O)c1ccncc1`, the Potency was 3.98 µM (active).

Regarding `Cc1nc(-c2c(C(F)(F)F)noc2-c2ccc(O)cc2O)cs1`, the Potency is 11.2 µM (active).

With `Cc1cc(C)c2nc(NNC(=O)c3cc(-c4cccs4)nc4ccccc34)sc2c1`, the Potency was 2.82 µM (active).

Regarding `COc1cc(C(=O)N/N=C(\c2ccccc2)c2ccccn2)cc(OC)c1OC`, the Potency is 0.398 µM (active).

On to `O=C(Nc1ccc(NC(=O)c2cccs2)cc1)c1ccc2c(c1)OCO2`, for which the activity change, negative = inhibition is -7.86% [at 11.4 µM].

In the case of `CCC(=O)OCCNc1cc(Sc2nc3ccccc3[nH]2)c2nonc2c1[N+](=O)[O-]`, the activity change, negative = inhibition is -17% [at 11.4 µM].

On to `O=C(NN=Cc1ccccc1O)c1cccc([N+](=O)[O-])c1`, for which the Potency was 3.98 µM (active).

As to `O=C(Nc1nccs1)c1cccc(N2C(=O)c3cccc4c([N+](=O)[O-])ccc(c34)C2=O)c1`, the “activity change, negative = inhibition” value is -20%.

On to `Cc1onc(-c2c(F)cccc2Cl)c1C(=O)Nc1nnc(C(F)(F)F)s1`, for which the Potency was 1.41 µM (active).

Consider `NC(=S)N1OC[C@@H]2COc3ccc4ccccc4c3[C@@H]21`, for which the “activity change, negative = inhibition” value was 43.5%.

Consider `CC(=O)Nc1ccc(NC2=Nc3ccccc3N3C2=Nc2c(c(C)nn2-c2ccccc2)C3c2ccccc2)cc1` (stereo not given), for which the Potency is 1.12 µM (active).

Regarding `CCCCC(=O)NC(c1ccccc1Cl)c1ccc2cccnc2c1O` (stereo not given), the Potency is 2.51 µM (active).

For the compound `O=C(COc1ccccc1)NCC(=O)N/N=C/c1ccc(O)cc1O`, the Potency was 14.1 µM (active).

Consider `Oc1c(C(Nc2ccccn2)c2ccccn2)ccc2cccnc12` (stereo not given), for which the Potency is 2.82 µM (active).

As to `O=C(COc1ccccc1Cl)Nc1ccc(N2CCN(C(=O)c3ccccc3)CC2)cc1`, the Potency was 3.55 µM (active).

For the compound `Cc1cccc(NC(c2ccc(C)s2)c2ccc3ccc(C)nc3c2O)n1` (stereo not given), the “activity change, negative = inhibition” value was 21.1%.

Turning to `CCCCN(C(=O)c1cccc2c(=O)c(C)c(-c3ccccc3)oc12)c1ccccc1`, the Potency was 12.6 µM (active).

The values above are taken from PubChem BioAssay AID1745847 (National Center for Advancing Translational Sciences (NCATS), 2022).
